This passage reports MAPPIT interaction score results from the supplement of paper PMC10105736.

What all share (assay): MAPPIT interaction score (arbitrary units); higher = stronger binary interaction signal, active = hit call of the paper
For one test, the target named is Usp16-45. As to conditions: MAPPIT configuration: N-N; pair source set: Curagen_low_conf;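 active = MAPPIT score above the 99th percentile of random reference set scores in the same batch; inactive = at or below it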.
Another test has as its target Vsx1. The settings on record: MAPPIT configuration: N-C; pair source set: screen_3.
In a further test the target is Yp2. The settings on record: MAPPIT configuration: N-N; pair source set: Curagen_high_conf.
The next test has as its target Vha13. As to conditions: MAPPIT configuration: N-C; pair source set: screen_4.
Another test addresses Vti1a. As to conditions: MAPPIT configuration: N-N; pair source set: Curagen_high_conf.
Another test deals with Vps24. As to conditions: MAPPIT configuration: N-N; pair source set: Curagen_high_conf.
Another test has as its target Yif1. As to conditions: MAPPIT configuration: N-N; pair source set: RRS.
The target of a further test is U4-U6-60K. As to conditions: MAPPIT configuration: N-N; pair source set: DPIM.
The target in another test is Vps51. The settings on record: MAPPIT configuration: N-N; pair source set: screen_2.
Another test has as its target Zpr1. The settings on record: MAPPIT configuration: N-N; pair source set: Finley_Y2H.
The next test deals with sinah. The settings on record: MAPPIT configuration: N-N; pair source set: Lit-BS-16.
The next test deals with Zif. As to conditions: MAPPIT configuration: N-N; pair source set: screen_2.
The next test deals with Xbp1. The settings on record: MAPPIT configuration: N-N; pair source set: Curagen_low_conf.
A further test deals with Uba4. As to conditions: MAPPIT configuration: N-N; pair source set: Curagen_high_conf.
Another test has as its target Uba5. As to conditions: pair source set: RRS.
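Further: HEK293T cells with Epo stimulation, STAT-responsive firefly luciferase reporter, fold induction versus unstimulated cells divided by the larger fold induction of two negative controls lacking either bait or prey.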

B1: AdSS (protein)
chain: MSASATNGTHYEQLHQGRTKMYKSKVDVVLGAQWGDEGKGKVVDMLASDVDIVCRCQGGNNAGHTVVANGTEFDFHLLPSGVVNEKCVSVIGNGVVIHLPSLFDEVLKNEAKGLQHLENRLIISDRAHLVFDFHQHVDGMQEAEKGGKSLGTTKKGIGPAYSSKATRNGIRVGELLGDFNLFSEKFKSIVATHVRLFPSINVDVEAELARYKDYADKVRPYVKDTICFLHTALRNGKTILVEGANAAMLDIDFGTYPYVTSSNCSIGGVLTGLGLPPQTIGEVIGVVKAYTTRVGDGPFPTEQLNDIGDLLQTRGFEVGVTTKRKRRCGWLDIPLLKYTSLVNGYTCICLTKLDILDTLPEIKVAVAYKKPNGEKLDHFPGTIAELGNIEVEYAVLPGWQTSTEEVRNFKELPENAQSYVRLLESELSVPVRWVGVGKGRESIINVH
Regarding B1, the MAPPIT interaction score with Usp16-45 is 1.38 (inactive).

B2: Mst87F (protein)
chain: MCCGPCGPCCGPCCGPCCGPCGPCGGGCGPCYGPNVCGPCYACGPCGGCYCGYPCC
On to B2, for which the MAPPIT interaction score with Vsx1 was 0.606 (inactive).

B3: Nup107 (protein)
chain: MADSPFPRSSRSGLLRTTLNSSMPPQNLSHSLLILEKSNAEQNELSLMEDTGDDLDRGKSRMDVLFPQFFDVLQAQGNGQEAFEVIQSLTQVCRGVVEQLELEIDHGMGGEQGARQRESMLTWLRQEINTWRLLHALFYDRILLQTDRQADDEMQDGPTLGGSEKEVIQQLYALNATLREYQLVVDWLEACYDRGEQQNPLHAHDRMMAWENTLFQLENLQGAAFGKGHKIVTRLDPDAPVREKRPLHALDEEDNLRLSRAIFELIRAGRVDDGLKLCKHFGQTWRAAILEGWRLHEDPNFEQNVSVLHEKLPIEGNPRRDIWKRCAWMLADSKNYDEYSRATAGVFSGHLGSLKTLLHSNWHDLLWAHLKVQIDIRVESEIRGCCLKNYQPMPDDYWNGRMTMEQIFEELNVAKDASVRDFAQSQLGIIQRHLILDTCGELIQHMVRWVEKDTSQQSPHQLRFMAHIVLFLRQIGRVEQERQAEKIVAAYVEALIARGEPQLIAYYTASLSNPLQVQLYSRFLEQVEQKRPRELAVDAALQAGLDVEQITRVTVQNIRLAHQPLGEFGEPQSGEISAIDQRKISALEWLIHLPEQRGELLWQANAMIRTYLASSKVECMRQTFRMVPADIVQQLVSLYGSVDNIPPREECCLKEYLCYKAYLSGVDSFVEWNRLQQNRPKKPQTSHAASSQDNFTERMASERKEQAHRSEVVRWEHKVKEQAKQTIELLYNVLMFPDKGWLVDPFIAKLPENAVQLSWDHRLLQMEKLRSICIPEIALFLNEVMFKSGDFAGCVRLADEISSENRQLYKVYTKHKLAELLAKIADASLELLNSKLDPWGYPITT
Take B3: in the test with Yp2, the MAPPIT interaction score is 0.235 (inactive).

B4: Vha26 (protein)
chain: MALSDADVQKQIKHMMAFIEQEANEKAEEIDAKAEEEFNIEKGRLVQQQRLKIMEYYEKKEKQVELQKKIQSSNMLNQARLKVLKVREDHVSSVLDDARKRLGEVTKNQSEYETVLTKLIVQGLFQIMEPKVILRCREVDVPLVRNVLPAAVEQYKAQINQNVELFIDEKDFLSADTCGGVELLALNGRIKVPNTLESRLDLISQQLVPEIRNALFGRNVNRKFTD
Take B4: the MAPPIT interaction score in the test with Vha13 is 1.21 (inactive).

B5: spn-F (protein)
chain: MEASAAKITPMASSMSASGSTNSPSSEKMNYALQVALQTIKERCIQLQRRVASMEEENQQLREASSRSEGAPRANEIGVTGDVLSLKAQVSELQRQKEQLEEHIGMVSNENRRLWSRLSQISKDQQLNALPSSTDSRAQQNQNLVRSKTFTQHSPNPHLRQKMLSDGIKDLSLEEIALDDFGASSEELGYPYNLQKVEETTSEPDANVDAKRCLDGLQELRREAMKQQQELRSVMTLLENRIALKPCPECAQKTIKKPEMADKSLETDDSLTSELKNYESQHNGHNGTPPSQRINIIQEKIKADAADAMEKTCPMCGKQYSSQVSFNAFREHVEMHFIDDALELESENSIERQFEFVSHAVGDF
For the molecule B5, the MAPPIT interaction score with Vti1a is 0.032 (inactive).

B6: shrb (protein)
chain: MSFFGKMFGGKKEVAPTTGEAIQKLRETENMLIKKQEFLEAKIEDELNIARKNASKNKRVALQALKKKKRLEKQLQQIDGTLSTIEMQREALESANTNTAVLTTMKNAADALKRAHQNMDVDKVHDMMDDIAEQQDVAREISDAISNPVAFGADLDDEDLERELDELEQENFDKEIIGIPEPTPTLPEAPTEDLPEKAKEKKKATTTTAVEDDDDPDMKQLLSWSN
Turning to B6, the MAPPIT interaction score with Vps24 was 0.054 (inactive).

B7: noi (protein)
chain: METLLEQQRRLHEERERLVKLMVDEHATKKPGEKERIHSEHRLKYLMELHHNSTSQLRDLYEDKDNERKAEIAALSGPNEFNEFYARLKQIKQFYKSHPAEVSVPLSVEFDEMIRVYNNPDDMSALVEFTDEEGGGRYLDLNECYELYLNLRSVEKLDYITYLMSFDHVFDIPRERKNREYRIYIETLNDYLHHFILRIQPLLDLEGELLKVELDFQRQWLMGTFPGFSIKETESALANTGAHLDLSAFSSWEELASLGLDRLKSALVALGLKCGGTLEERAQRLFSTKGKSTLDPALMAKKPSAKTASAQSREHERHKEIAQLEALLYKYADLLSEQRAATKENVQRKQARTGGERDDSDVEASESDNEDDPDADDVPYNPKNLPLGWDGKPIPYWLYKLHGLNISYNCEICGNFTYKGPKAFQRHFAEWRHAHGMRCLGIPNTAHFANVTQIEDAITLWEKLKSQKQSERWVADQEEEFEDSLGNVVNRKTFEDLKRQGLL
For B7, in the test with Yif1, the MAPPIT interaction score is -0.019 (inactive).

B8: CG2034 (protein)
chain: MLSNLVVTKQKVVLVIDELNRERIAPKFIGSLLHEQGQGADTIKALPTGVSLKHVATFEALIDKYANNNTGSTTDSNSTGFNVILPTLADLLCYQTPAFIFGFLNRLRRSDNVRRVFLWASPQHLQDPHADYILAGCEYLAELVLRLESDKLLSLISRKPGGGVSNRRYSCEVSKTQFKVTPLDGGLPAGASPKQPSPEAEQTTEPASSTFKIELDEDEVLARNALTLPYERTSEPSEGNIIYTPDADDDFDEEDPDEDLCI
Consider B8, for which, in the test with U4-U6-60K, the MAPPIT interaction score is 0.24 (inactive).

B9: Dpy-30L1 (protein)
chain: MEAKTDAPISPAPTTNPPAEAGKEPNASSNAQANPTAAPGAPPSGAIAVGQSTNPVAQQQQQPAVAKKPSSETNNMPTRQYLDQTVAPVLLHGMQALARERPTDPIQFLASYLLKHSNGCDENNASAAAVDNNS
For the molecule B9, the MAPPIT interaction score with Vps51 is 1.49 (inactive).

B10: esn (protein)
chain: MQQAPQQQQHPHPPSSSYYTQTESELLQIEAGGTGLTFASHSQRPESAISQVASTAHLDVPSAASSGSGGSAVSGGSGGAPESAGRFVSPLQRRHCQPPSHLPLNSVASPLRTASYKSAAAVAGHGFHHSHHQQLDFQRNSQSDDDSGCALEEYTWVPPGLRPDQVRLYFSQLPDDKVPYVNSPGEKYRVKQLLHQLPPQDNEVRYCHSLSDEERKELRIFSAQRKREALGRGAVRLLSDERPCKGCEEPLSGGDIVVFAQRLGAQLCWHPGCFVCSVCKELLVDLIYFQRDGNLYCGRHHAETQKPRCSACDEIIFSDECTEAEGRTWHMKHFACQECEHQLGGQRYIMREGKPYCLACFDTMFAEYCDYCGEVIGVDQGQMSHDGQHWHATDQCFSCCTCRCSLLGRPFLPRRGTIYCSIACSKGEPPTPSDTSSGPQLRPTHRASTSSQIAKSPRRGGERERDPGRKAHHGHPKATGSAGDLLERQERQRMEAAGVADLLLGGGVPGMPRPAHPPPIDLTELGISLDNICAGDKSIFGDTQTLTNSMPDMLLSKADDSHSYQSIDKINLNSPSNSDLTQSTQELANELELDNEPVRELPHDGYEQLFANNRNQEHPAEQYDDEQLDNRPMKEVRFHSVQDTMSRSKSYTDNSNARRRRRRRNQSRSSSEMQINQTNLRLHNAQTQVGTTPLNLLNNLDNCDVASICSTCSSSSSSDMDDYVYRLPARKHYGGVRVAYVPNDALAYERKKKMAQDSSLAPGAGNASVGGAPAIMHESKNCTIS
Regarding B10, the MAPPIT interaction score was 0.202 (inactive) in the test with Zpr1 and 3.43 (active) with sinah.

B11: eIF4E1 (protein)
chain: MQSDFHRMKNFANPKSMFKTSAPSTEQGRPEPPTSAAAPAEAKDVKPKEDPQETGEPAGNTATTTAPAGDDAVRTEHLYKHPLMNVWTLWYLENDRSKSWEDMQNEITSFDTVEDFWSLYNHIKPPSEIKLGSDYSLFKKNIRPMWEDAANKQGGRWVITLNKSSKTDLDNLWLDVLLCLIGEAFDHSDQICGAVINIRGKSNKISIWTADGNNEEAALEIGHKLRDALRLGRNNSLQYQLHKDTMVKQGSNVKSIYTL
Regarding B11, the MAPPIT interaction score with Zif was -0.101 (inactive).

B12: Ubc2 (protein)
chain: MSSTPAAGSAAEVATSSATSNAPSAPSTTASNVSNTSQPTTAGTPQARGGRGSNANGGASGSNAGGGDEPRKEAKTTPRISRALGTSAKRIQKELAEITLDPPPNCSAGPKGDNLYEWVSTILGPPGSVYEGGVFFLDIHFSPEYPFKPPKVTFRTRIYHCNINSQGVICLDILKDNWSPALTISKVLLSICSLLTDCNPADPLVGSIATQYLQNREEHDRIARLWTKRYAT
B12: the MAPPIT interaction score with Xbp1 was -0.108 (inactive).

B13: Coa8 (protein)
chain: MNKCFRCQPRISLFQFSLPRCYAAVQPGCPPPQEKPVVGLPHKPDPKTVKCDYIGPPDAQSNLRPYVRHYGDEETRLARSLRLKRIEVEAWNTDFWTKHNKRFYEEKEDFIRLHKESGTSEVSADQMSHFYKAFLDKNWRIHIMYNISWYLKNFDILTLAAAVQLQRLLALAKRRS
On to B13, for which the MAPPIT interaction score with Uba4 is 2.52 (active).

B14: htl (protein)
chain: MAAAWSWRASHSTITMTSGSLVVLFLLLSIWQPAVQVEGRRQMANSQEMIKDHLGARSQNKTPAITNNANQSSTSSADLDDGAADDDDNKADLPVNVSSKPYWRNPKKMSFLQTRPSGSLLTLNCHALGNPEPNITWYRNGTVDWTRGYGSLKRNRWTLTMEDLVPGDCGNYTCKVCNSLGCIRHDTQVIVSDRVNHKPILMTGPLNLTLVVNSTGSMHCKYLSDLTSKKAWIFVPCHGMTNCSNNRSIIAEDKDQLDFVNVRMEQEGWYTCVESNSLGQSNSTAYLRVVRSLHVLEAGVASGSLHSTSFVYIFVFGGLIFIFMTTLFVFYAIRKMKHEKVLKQRIETVHQWTKKVIIFKPEGGGDSSGSMDTMIMPVVRIQKQRTTVLQNGNEPAPFNEYEFPLDSNWELPRSHLVLGATLGEGAFGRVVMAEVNNAIVAVKMVKEGHTDDDIASLVREMEVMKIIGRHINIINLLGCCSQNGPLYVIVEYAPHGNLKDFLYKNRPFGRDQDRDSSQPPPSPPAHVITEKDLIKFAHQIARGMDYLASRRCIHRDLAARNVLVSDDYVLKIADFGLARDIQSTDYYRKNTNGRLPIKWMAPESLQEKFYDSKSDVWSYGILLWEIMTYGQQPYPTIMSAEELYTYLMSGQRMEKPAKCSMNIYILMRQCWHFNADDRPPFTEIVEYMDKLLQTKEDYLDVDIANLDTPPSTSDEEEDETDNLQKWCNY
Consider B14, for which the figures for the MAPPIT interaction score in the test with Uba5 (MAPPIT configuration: N-C) and with Uba5 (MAPPIT configuration: N-N) were -0.924 (inactive) and -0.283 (inactive), respectively.
